Results reported in PubChem BioAssay (NCI).
Where “and” joins values, the source holds several entries; their conditions need not be identical. Equal values may be shown once. Compounds without any hit were thinned out: in the full panel of roughly 83,000, 20% have a hit.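 Note: values are percent growth. 100 is the growth of untreated cells, values between 100 and 0 indicate rising inhibition; between -100 and 0 indicates cell death.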 A number with no mark means an inactive call. Calls of active or inactive are those of the source. How the source made its calls: active means growth percent below 10; inactive means the rest.

Tests used:
Experiment in all cases: NCI-60 one-dose screen, 48 h (100 = growth as untreated, 0 = no growth, -100 = all killed)
[1] = system: HCT-15 colon; conditions: 10 µM unless noted
[2] = system: HT29 colon; conditions: 10 µM unless noted
[3] = system: SNB-75 CNS; conditions: 10 µM unless noted
[4] = system: SNB-19 CNS; conditions: 10 µM unless noted
[5] = system: U251 CNS; conditions: 10 µM unless noted
[6] = system: PC-3 prostate; conditions: 10 µM unless noted
[7] = system: SK-MEL-5 melanoma; conditions: 10 µM unless noted
[8] = system: UACC-62 melanoma
[9] = system: SK-MEL-28 melanoma; conditions: 10 µM unless noted
[10] = system: LOX IMVI melanoma; conditions: 10 µM

Row | Structure (SMILES) | growth [1] | growth [2] | growth [3] | growth [4] | growth [5] | growth [6] | growth [7] | growth ([8]; 10 µM unless noted) | growth [9] | growth [10] | growth ([8]; 10 µM) [%] | growth ([8]; 100 µM)
1 | O=C(O)CSCC(=O)Nc1cc(C(F)(F)F)ccc1Cl | 103% | 104% | 125% | 106% | 106% | 102% | 102% | 99.6% | 114% |  |  | 
2 | c1ccc2[nH]c(Cc3nc4ccccc4[nH]3)nc2c1 | 107% | 112% | 94.9% | 130% | 106% | 93.7% | 104% | 105% | 94.3% |  |  | 
3 | CS(=O)CC(=N\O)/C(CS(C)=O)=N\O (stereo not drawn) | 99% | 99.9% | 96.5% | 101% | 96.5% | 104% | 103% | 93.8% | 107% |  |  | 
4 | Cc1ccc(N2C(=O)c3cccc4c(N)c(S(=O)(=O)O)cc(c34)C2=O)cc1 | 105% | 124% | 111% | 112% | 96.7% | 90% | 102% | 97.4% | 124% |  |  | 
5 | COc1ccc(C)cc1NC(=O)SC(C)C | 102% [100 µM] | 104% [100 µM] | 82.4% [100 µM] | 99% [100 µM] | 104% [100 µM] | 96.7% [100 µM] | 96.3% [100 µM] | 87.5% [100 µM] | 102% [100 µM] |  |  | 
6 | O=C1C=C[C@H](O)[C@@]2(CO)O[C@@H]12 | 104% | 53.9% | 81% | 100% | 91.4% |  | 100% | 65.8% | 42.1% | 66.7% |  | 
7 | CC(=O)NC(O)C(Cl)Cl (stereo not drawn) | 102% | 105% | 103% | 106% | 91.4% |  | 102% | 106% | 103% | 87.8% |  | 
8 | CCCCOC(=O)c1ccc(NC(=O)CCl)cc1 | 14.9% | 12.8% | 68.9% | 62.6% | 4.55% (active) |  | 58.7% | 52.9% | 102% | -43.4% (active) |  | 
9 | CCC(C)C1CCC(O)CC1 (stereo not drawn) | 104% | 105% | 91.7% | 112% | 98.8% | 100% |  | 104% | 106% | 101% |  | 
10 | NS(=O)(=O)c1cc(=O)[nH]c(=O)[nH]1 | 111% | 108% | 93.1% | 106% | 98% | 120% | 107% |  | 110% | 93.4% |  | 
11 | O=C(NCc1ccccc1)c1cccc([N+](=O)[O-])c1 | 104% | 97.8% | 101% | 95.1% | 89.1% | 88.9% | 103% |  | 114% | 105% |  | 
12 | O=C1C=Cc2ccccc2/C1=C/c1[nH]c(=O)[nH]c1O | 59.7% | 37.7% | 31.9% | 34.1% | 29.3% | 27.4% |  | 24% | 30.6% | 48.8% |  | 
13 | CC(C)(C)CC1(C)NC(=O)NC1=O (stereo not drawn) | 110% | 107% | 83.8% | 110% | 111% | 106% | 108% |  | 116% | 102% |  | 
14 | N=C(N)c1nn(C2OC(CO)C(O)C2O)c2nc[nH]c(=O)c12 (stereo not drawn) | 0.318% (active) | 11.7% | 9.13% (active) | 5.88% (active) | 16% | -3.91% (active) | -97% (active) |  | -53.9% (active) | -27.8% (active) |  | 
15 | OCCNc1ccccc1 | 105% | 104% | 91.3% | 116% | 97.6% | 95.7% |  | 109% | 107% | 94.3% |  | 
16 | NNc1ncccn1 | 106% | 91.8% | 80.2% | 111% | 102% | 106% | 115% |  | 106% | 96.9% |  | 
17 | COc1cc(CC#N)c([N+](=O)[O-])cc1OC | 116% | 108% | 107% | 109% | 95.8% | 101% |  | 99.8% | 107% | 102% |  | 
18 | O=C(Oc1ccccc1Cl)c1ccc(Cl)cc1Cl | 103% | 105% | 91.8% | 99.6% | 89.5% | 93.6% | 102% |  | 109% | 104% |  | 
19 | O=C(O)c1cc(I)ccc1O | 101% | 104% | 81.8% | 93.1% | 100% | 104% | 103% |  | 113% |  |  | 
20 | CC(C)NC(=O)OCc1c(COC(=O)NC(C)C)c(-c2ccc(Cl)cc2)n2c1CCC2 | 58.4% | 56% | 34.1% | 57.9% | 49% | 68.2% | 68.1% |  | 84.7% |  |  | 
21 | O=C(O)Cc1ccccn1 | 99.7% | 103% | 103% | 101% | 99% |  | 104% | 106% | 106% | 113% |  | 
22 | CN1CCCN(C(c2ccccc2)c2ccc(Br)cc2)CC1 (stereo not drawn) | 63.8% | 39.1% | 38.5% | 99.6% | 71.1% | 61.4% | 60.3% |  | 64.9% |  |  | 
23 | Nc1cc(F)ccc1[N+](=O)[O-] | 102% | 109% | 85.9% | 102% | 106% | 87.5% |  | 101% | 104% | 100% |  | 
24 | CCOc1ccc(C(=O)O)cc1 | 95.7% | 103% | 89.2% | 112% | 103% | 91.2% |  | 104% | 105% |  |  | 
25 | O=C(O)c1ccccc1Cc1ccc2c(c1)CCCC2 | 104% | 107% | 87.2% | 102% | 111% | 103% |  | 96.4% | 108% |  |  | 
26 | CC1(C)OC(=O)CC1=O | 110% | 93.5% | 93.5% | 105% | 83.2% | 81.5% | 98.7% |  | 109% | 96.9% |  | 
27 | C=CC(C)(C)n1cc(C2=C(O)C(=O)C(c3cn(C(C)(C)C=C)c4ccccc34)=C(O)C2=O)c2ccccc21 | 84.2% | 99.3% | 67.8% | 80.2% | 82.6% | 80.8% |  |  |  | 97.2% | 100 | -85.8% (active) and -96.5% (active)
28 | Nc1ccn(C2CC(N)C(CO)O2)c(=O)n1 (stereo not drawn) | 71.4% | 81.3% | 77.6% | 68.2% | 80.9% | 74.8% | 83.6% |  | 118% | 75.4% |  | 
29 | CC(C)C1CCC(C)C(O)C1 (stereo not drawn) | 107% | 105% | 91.1% | 99.6% | 89% | 89% | 105% |  | 110% |  |  | 
30 | CCOC(=O)/C(C)=C\c1ccc(OC)c(OC)c1 | 101% | 106% | 92.9% | 107% | 94% | 97.5% |  | 101% | 108% |  |  | 
